Reference: PubChem BioAssay (Tox21)
Where “and” joins values, the source holds several entries; their conditions need not be identical. Equal entries are not always repeated. Records with an inconclusive call do not appear. Unmarked numbers belong to inactive results. Calls of active or inactive are those of the source. Unless noted, calls follow the shape of the full dose curve.

Experiment: qHTS assay to identify small molecule antagonists of the peroxisome proliferator-activated receptor gamma (PPARg) signaling pathway - cell viability counter screen (AID 743194; active = well fitted cell-killing curve with a large enough effect in the repeat runs; also: nearly all actives have a fitted effect of over 55% in size)
Details: PPARg-bla HEK293H viability, CellTiter-Glo luminescence, 17 h, co-treated with 50 nM rosiglitazone; series mostly up to 62.6 µM; activity change, negative = cytotoxicity: at the top concentration
How it was run: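 Cytotoxicity counter screen in PPARg-bla HEK293H cells, same wells as reporter assay. Compounds plus 50 nM rosiglitazone (final) for 17 h at 37 C, then viability read by CellTiter-Glo luminescence.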
% is scaled to controls: 0 for no effect and ±100 for the full control effect; potency is read from the fitted curve at half-maximal effect.

SMILES | Potency | activity change, negative = cytotoxicity
CC=O | 25.7 µM (active) | –
CCOC(=O)C1=C(C)NC(C)=C(C(=O)OCC)C1c1ccccc1/C=C/C(=O)OC(C)(C)C | – | -35.5%
O=C1OC(=O)c2cccc3cccc1c23 | – | -0.518% [at 81.1 µM]
Cc1cc2c(C(C)C)c(O)c(O)c(C=O)c2c(O)c1-c1c(C)cc2c(C(C)C)c(O)c(O)c(C=O)c2c1O | 8.41 µM (active) | –
CN1CCN(C2Cc3ccccc3Sc3ccc(Cl)cc32)CC1 (stereo not given) | 29.8 µM (active) | –
CCNc1nc(NC(C)CC)nc(OC)n1 (stereo not given) | – | -7.68%
CN(C)CCCN1c2ccccc2CCc2ccccc21 | inactive | –
CC(C)(C)c1cc(/C=C2\SC(=N)NC2=O)cc(C(C)(C)C)c1O | 43.6 µM (active) | –
ClC/C=C\CCl | – | -9.23% [at 81.1 µM]
O=C(c1ccccc1)c1cc(Cl)ccc1O | – | 3.48%
CCCCOC(=O)C(C)CC (stereo not given) | – | 14.3%
CC1(C)C(=O)N(Br)C(=O)N1Br | – | 17.3%
CC(=O)OC(OC(C)=O)c1ccc([N+](=O)[O-])o1 | 49.8 µM (active) | –
COc1cc(C(C)C)c2c(c1)S(=O)(=O)N(COc1cc(=O)n3cccc(OCCN4CCCCC4)c3n1)C2=O | – | -15.2% [at 29.1 µM]
O=C(O)Cc1ccc(OCCNC[C@H](O)c2ccccc2)cc1 | – | 15.6%
CCCCCCCCCCCCN(CCO)CCO | 54.7 µM (active) | –
CCCCOc1ccc(C(=O)CCN2CCCCC2)cc1 | – | -17.2%
O=C(Nc1ccc(Cl)cc1)Nc1ccc(Cl)c(C(F)(F)F)c1 | 8.41 µM (active) | –

Experiment: qHTS assay for small molecule agonists of the antioxidant response element (ARE) signaling pathway (AID 743202; active = well fitted activation curve with a large enough effect in the signal ratio in the repeat runs, not every such curve was filed as active; the % refers to the signal ratio)
Details: HepG2 ARE-bla reporter, beta-lactamase FRET, 16 h; series mostly up to 73.3 µM; activation: at the top concentration
How it was run: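 HepG2 ARE-bla cells; 16 h treatment at 37 C; FRET-based beta-lactamase fluorescence read after 2 h substrate incubation at room temperature.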

SMILES | Potency | activation
C=CC(=O)OCCC#N | 34.6 µM (active) | –
CN(C)c1ccc(N=NS(=O)(=O)O)cc1 | 8.63 µM (active) | –
CCCCOC(=O)C(C)CC (stereo not given) | – | 12.3%
CC1(C)C(=O)N(Br)C(=O)N1Br | – | 14.8%
CC(=O)OC(OC(C)=O)c1ccc([N+](=O)[O-])o1 | 15.6 µM (active) | –
O=C(O)Cc1ccc(OCCNC[C@H](O)c2ccccc2)cc1 | – | 5.83%

Experiment: qHTS assay for small molecule agonists of the antioxidant response element (ARE) signaling pathway - cell viability counter screen (AID 743203); also: nearly all actives have a fitted effect of over 55% in size
Details: ARE-bla HepG2 viability, CellTiter-Glo luminescence, 16 h; series mostly up to 73.3 µM; viability change, negative = cytotoxic: at the top concentration
How it was run: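 Cytotoxicity was tested in parallel with the ARE reporter screen. ARE-bla HepG2 cells were exposed to compounds for 16 hrs, and viability was taken from CellTiter-Glo luminescence.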

SMILES | viability change, negative = cytotoxic | Potency
C[n+]1c2cc(N)ccc2cc2ccc(N)cc21 (tested in a mixture with another compound) | -15.1% | –
CC=O | – | 32 µM (active)
CCN(CC)CCNc1ccc(CO)c2sc3ccccc3c(=O)c12 | – | 6.68 µM (active)
O=C1OC(=O)c2cccc3cccc1c23 | -27.1% [at 94.8 µM] | –
Cc1cc2c(C(C)C)c(O)c(O)c(C=O)c2c(O)c1-c1c(C)cc2c(C(C)C)c(O)c(O)c(C=O)c2c1O | – | 8.41 µM (active)
COc1ccc2sc(C(=O)Nc3nnn[nH]3)c(OC(C)C)c2c1 | -0.446% | –
CN1CCN(C2Cc3ccccc3Sc3ccc(Cl)cc32)CC1 (stereo not given) | – | 29.8 µM (active)
CCNc1nc(NC(C)CC)nc(OC)n1 (stereo not given) | 4.83% | –
Nc1ccc2cc3ccc(N)cc3nc2c1 | – | 24.3 µM (active) and 29.8 µM (active)
CC(C)(C)c1cc(/C=C2\SC(=N)NC2=O)cc(C(C)(C)C)c1O | – | 24.3 µM (active)
ClC/C=C\CCl | 2.26% [at 94.8 µM] | –
O=C(c1ccccc1)c1cc(Cl)ccc1O | -0.193% | –
C=CC(=O)OCCC#N | -17.6% [at 94.8 µM] | –
CN(C)c1ccc(N=NS(=O)(=O)O)cc1 | 19.9% | –
CCCCCCCCCCCCCCNCCO | – | 26.6 µM (active)
CCCCOC(=O)C(C)CC (stereo not given) | -3.11% | –
CC1(C)C(=O)N(Br)C(=O)N1Br | -4.96% | –
CN(C)CCCN1c2ccccc2Sc2ccc(C(F)(F)F)cc21 | – | 29.8 µM (active)
C=CC(=O)OCCOCC(CC)(COCCOC(=O)C=C)COCCOC(=O)C=C | 3.99% [at 94.8 µM] | –
CN(C)c1ccc(N=Nc2ccccc2C(=O)O)cc1 | – | 61.1 µM (active)
CC(=O)OC(OC(C)=O)c1ccc([N+](=O)[O-])o1 | – | 62.2 µM (active)
COc1cc(C(C)C)c2c(c1)S(=O)(=O)N(COc1cc(=O)n3cccc(OCCN4CCCCC4)c3n1)C2=O | 1.94% [at 34.3 µM] | –
O=C(O)Cc1ccc(OCCNC[C@H](O)c2ccccc2)cc1 | -0.879% | –
CCCCCCCCCCCCN(CCO)CCO | – | 54.3 µM (active)
CCCCOc1ccc(C(=O)CCN2CCCCC2)cc1 | – | 26.6 µM (active)
O=C(Nc1ccc(Cl)cc1)Nc1ccc(Cl)c(C(F)(F)F)c1 | – | 16.8 µM (active)
